Data on 90 sequences can be found in the supplement of paper PMC11417369.

Over roughly 25,000 sequences, “ln(normalized median fluorescence intensity)” has its median near 6.7; the highest 2% begin near 10. The sample as a whole holds a higher share of the highest values than the screen did.

This test concerns PfHDP1 homeodomain (GST-tagged). The experiment in a line: gcPBM binding intensity (ln(normalized median fluorescence intensity)); higher = stronger DNA binding. In a few lines:
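Binding intensity is the highest Masliner-normalised natural-log median intensity over replicate spots in either probe orientation. To obtain it, GST-tagged P. falciparum DNA-binding domains made in E. coli were incubated for 1 h on an Agilent 4 × 180k array of primer-extended double-stranded 36-bp intergenic genomic probes plus negative controls. Detection used Alexa488 anti-GST antibody with scanning at 488 nm.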
As for “ATATATATATATAAATGTACATTTTTCAATAGTTTT [XGTACX_site7449]”, the “gcPBM binding intensity (ln)” value was 8.98.
Consider “TATAAATAAAAATATACACACTGTATTATTGTAATA [CACACA_site7721]”, for which the “gcPBM binding intensity (ln)” value was 6.24.
Next, “AATGAGCGTTAAAAATGTACAGAAAATTGGAATTAT [XGTACX_site5743]”: 6.75; “AAATAAAAGGTTGAGAGTACATTTTTGTGTATGTAT [XGTACX_site5547]”: 6.49; “TATGTTTTTACATATTGTACATATTCTTGTAATACG [XGTACX_site1179]”: 6.29.
Next, “ATTTGTATTGTATATGCACACATAGAACACTTTTTT [CACACA_site9373]”: 9.69.
Consider “TATTTAACACCTTATACACACTTTCTTCCTTTTTTA [CACACA_site4590]”, for which the “gcPBM binding intensity (ln)” value was determined as 7.12.
Then “ATGTAGAAGTAATGCACACATATGTATTTATATATA [CACACA_site5391]”, with 10.9; and “TTTTTTTTTTTTAATACACACATATTTATATTTATT [CACACA_site7802]”, with 6.63.
In the case of “TAGTTAACAAATAATGCACACAAATGGATAAAATTA [CACACA_site9240]”, the “gcPBM binding intensity (ln)” value turned out to be 10.6.
In the case of “ACATAATTATTATGCACACATATTTTTATGTATTTA [CACACA_site698]”, the “gcPBM binding intensity (ln)” value was 10.2.
Regarding “AAAAATAGAGCAGCTCTCATATTTTTATGTGCAATA [CACACA_negctrl_site837]”, the “gcPBM binding intensity (ln)” value was 10.6.
Next, “ATAAATTTTTTATGAACACACAAATACACCCACTCA [CACACA_site5465]”: 7.07; “TATACATATATAAATGCATGTTGATATTAATAGTTA [TGCATGCA_site639]”: 6.53.
Then “TATTCTTACAAAAGTAGTACAATCATTCATATTTTT [XGTACX_site631]”, with 6.42.
Next, “CATATACAGAAACACACACACACATAAATAAATATA [CACACA_site1343]”: 6.84.
With “ATGTAGAAGTAATGCACACATATGTATATATATATA [CACACA_site2494]”, the “gcPBM binding intensity (ln)” value stood at 10.5.
Then “CCTTATACGATATTATGTACGCATATGTGCATTTTT [XGTACX_site1570]”, with 10.9; and “ATATATTTTTTGAATACACACATATTATCTGTAATA [CACACA_site4826]”, with 6.45; and “ATCAAACAAAAAATAAAAAAATGCGACATGTGTACA [TGCATGCA_negctrl_site164]”, with 7.34.
“AAAAGGAAGATATATACACACATACAAATATTTATA [CACACA_site7093]”: the “gcPBM binding intensity (ln)” value was determined as 6.71.
Next, ATGATATGCAATTTAGTGCATAACAAAATTGGTATA: 10.5; ATTCATTTACCAATGGTGCAATATATTTTTATAATG: 10.3; “GTTCTTTCAAATTATACACACCAAAAAAAAAAAAAA [CACACA_site5660]”: 6.62.
Next, “TTATTTAAATATTGATGTACTCTCCTTATTATAATA [XGTACX_site1240]”: 6.76.
Consider “TATATATATTAAAAACGTACAAAATAAGAATTAATT [XGTACX_site5979]”, for which the “gcPBM binding intensity (ln)” value turned out to be 6.8.
Then “AAATCGTGCACGGACACATGCAGTAGCCGAGAATTA [TGCATGCA_site733]”, with 11.1; and “TTCTTTTTAATGTCGGTGCAACTCCATAAAAACAAA [GTGCAC_site9488]”, with 10.9; and “TTTTTATATAACCTTCTTAATTCTTTTTTTTTTTTT [XGTACX_negctrl_site591]”, with 6.16.
Next, TTCTAAAATTATATAGTGCAATTATATTAATTTTTC: 8.98.
Next, “TTATATTAATTTTGTTGTACTATTTGTGCATTAAAT [XGTACX_site4790]”: 10.8.
For “AGAAAGAAGATATATACACACAAAAAAAGATATATA [CACACA_site6779]”, the “gcPBM binding intensity (ln)” value worked out at 6.75.
As to “AGAAAGAAAATATATACACACAAAAAAAAATATATA [CACACA_site1412]”, the “gcPBM binding intensity (ln)” value was determined as 6.61.
Regarding “GATCAAAATTATAGAAGTACTTTATATAAATAAAAT [XGTACX_site8161]”, the “gcPBM binding intensity (ln)” value came out at 6.41.
Then “AAAAAAAAAATATACACACACATATATATATATATA [CACACA_site3404]”, with 9.35.
Next, “ATAATAATATATATTACACACGCATCGTTCATTTAT [CACACA_site8752]”: 7.06; TATATATATATATATGTGCACATTTATTGCCTTTGC: 10.6.
For “TACATTTTTATTTTTACACACATATTTATTTATATA [CACACA_site6609]”, the “gcPBM binding intensity (ln)” value worked out at 7.06.
Turning to “TATTTATTTTTTTGCACACATATTTTACATTTTAAT [CACACA_site3181]”, the “gcPBM binding intensity (ln)” value worked out at 10.8.
For the sequence “AGCTAAAATATTTTTGCACACGATTTTTTTTTTTTT [CACACA_site1140]”, the “gcPBM binding intensity (ln)” value is 9.82.
Then “ACTATCATTTTTTTAACACACAAAAAAAATAAAATA [CACACA_site3519]”, with 6.44.
Consider “CATATAAAAATGTGCACACACACACCCATATATATT [CACACA_site1526]”, for which the “gcPBM binding intensity (ln)” value was 10.5.
Then “AGTAGGCATATTGGTTGTACAAAAAAATTATGCACC [XGTACX_site8925]”, with 10.6; and “CTATTTTATATGTGCACACATATACTCAGACAAATA [CACACA_site4761]”, with 10.6; and “TTTTCATTTTTCTTTACACACATATATTTATTTATA [CACACA_site7119]”, with 7.15.
Take “TTTATTTATATAATTACACACATATATACACAAATG [CACACA_site8903]”: the “gcPBM binding intensity (ln)” value came out at 6.83.
Next, “CTATTTTTATATTATTGTACGTTGTTATTATATATA [XGTACX_site1469]”: 6.79; “ACAAAAAAAATAAGCACACATATATATATATATATA [CACACA_site816]”: 9.27.
Then “ATATATATATATCAGAGTACATTCTTTAAAATATAT [XGTACX_site5915]”, with 8.7; and “TAGAAGCATCATTTTACACACATGCAAATGTAAACT [CACACA_site6973]”, with 6.66; and “AAATTTTAATTAGACTGTACACATTTTAGAATAATT [XGTACX_site4819]”, with 6.17.
With “CTTAAAAACAAAAATGCACACATAATAAGCATATGT [CACACA_site9149]”, the “gcPBM binding intensity (ln)” value came to 9.58.
Next, “CCATGTCAAACATTTGCACACAAAAAAATAAAAATT [CACACA_site4546]”: 9.71; “TTTTTTATTTATTGTTATACATCTTACTACTTATAA [GTGCAC_negctrl_site381]”: 6.63.
“AAAAATAGTCTTCTTGCACTTTTTAATTTATTTTAA [CACACA_negctrl_site1322]”: the “gcPBM binding intensity (ln)” value was 6.76.
Next, “AAACAAATGTATATGTGTACTTATTTTTTTGTATGT [XGTACX_site7134]”: 6.17; “TTCCTCTTAATATGTGCACACTAAATTATAACATAA [CACACA_site3260]”: 11.1.
Next, “TGTAGAAATGGGTGCACACACATATAAAATCTATAT [CACACA_site7224]”: 10.4; “TTTTTATATTTTACATGTACATAAATATATTATATA [XGTACX_site958]”: 6.46; “TGCACAAAGTTATGCACACACCTAAAATTAATTTTT [CACACA_site7385]”: 10.5.
Next, “CCTAAATTATATTATGCACACTTAAAAATATATTTA [CACACA_site5861]”: 9.95.
Regarding “TTGAACCTGATAAATACACACAATATAGATTTTTTT [CACACA_site7091]”, the “gcPBM binding intensity (ln)” value was found to be 6.48.
“TATATATATATATGTGCACACATAAAGATATTATTT [CACACA_site3734]”: the “gcPBM binding intensity (ln)” value is 10.6.
Then “TATTTATTTAATTACACACGAACATATAACCATTTC [CACACA_site211]”, with 6.81.
For “TACGTAATAATATGCACACAAATAAACTTTATAAAT [CACACA_site3501]”, the “gcPBM binding intensity (ln)” value is 9.89.
Then “ATTATTACATATAATGCATGTGCATATATTTTTATA [TGCATGCA_site701]”, with 11; and “TCAATAAATATACATACATGCATACATACATACATA [TGCATGCA_site197]”, with 6.53.
Next, “AAAAAAAAAAAAAAATGTACATATTAAGTATAATTA [XGTACX_site4616]”: 6.23; “TATATATATTTCCAGTGTACTTATTTTTTAATCAAT [XGTACX_site8220]”: 6.7; “GATATATAATATAATACACACATTTTATGAATGTAA [CACACA_site24]”: 6.54.
Consider “ACTACGTGTCAAAAATATTAATTACAAATGAATAAA [GTGCAC_negctrl_site248]”, for which the “gcPBM binding intensity (ln)” value was determined as 6.08.
Next, “GAAATAATAAATTAAAAATCGTTTATAACATTTAAC [CACACA_negctrl_site425]”: 6.21; “GACAAATAATAAAAGGTGCATTATACTTAACAAAAA [GTGCAC_site9624]”: 9.69; “AGTATAAATAAATCATAAACATATATATATATATAT [GTGCAC_negctrl_site356]”: 9.35.
Then “TATATAATATAATGTAGTACATGTTTTATTTTTTAC [XGTACX_site7735]”, with 6.4.
Next, “GCACCAAAAAAAAGACGTACAGTTATATTAAAATAG [XGTACX_site8926]”: 6.7; “ATTTTTCTAAAATACTGTACAAAGGTGCATAAAAAG [XGTACX_site4425]”: 11.1; “TATATATATATATATACATGCATATTTTTTATTTTT [TGCATGCA_site464]”: 9.46.
“TTTTGTACAAAAATAATGCACACTATATCAAGTTTT [CACACA_site3595]”: the “gcPBM binding intensity (ln)” value turned out to be 10.4.
“AAATAAAAATTAAAAAAATAGAAACGAATTGAATGC [TGCATGCA_negctrl_site365]”: the “gcPBM binding intensity (ln)” value is 6.69.
Consider “ATTTTATTTTTGTGCACACTGATAAATTGAAAAGAG [CACACA_site2948]”, for which the “gcPBM binding intensity (ln)” value worked out at 11.1.
Next, “TGGGAAAAAATATATGCACACCCCCCAAAAAAAAAA [CACACA_site8696]”: 10.6; “AAAATATAATATAATGCACACATAAAAAAAAAAAAA [CACACA_site7989]”: 9.84; “CACGCGCCCGGACACACACACACACCCATATATATA [CACACA_site5251]”: 6.84.
Next, “AATTTAATATAATGCACACATAAAAAAAAATTCAAA [CACACA_site2062]”: 10.5; “TACATAAAATATATCACACATATAATATATATATAT [CACACA_site5834]”: 8.54.
As to “TTTTTTATTCTTTTTGCACACAGGAAATTTACAGAT [CACACA_site1090]”, the “gcPBM binding intensity (ln)” value was determined as 10.6.
Then “CTCATAGTTGGGTGCACACAAAAAATTAAAAAAATA [CACACA_site3032]”, with 10.3.
In the case of “TCATATAATATTTATATGCACACTTTTCTATATATA [CACACA_site4075]”, the “gcPBM binding intensity (ln)” value came to 8.75.
Regarding “GTTATATGAACTTATATACACACCATTTTTGTAAAT [CACACA_site695]”, the “gcPBM binding intensity (ln)” value was determined as 6.69.
